Results reported in PubChem BioAssay (Tox21).
Records with an inconclusive call do not appear. Active and inactive are the calls of the source. Unless noted, calls follow the shape of the dose curve; as a rule, active = well fitted curve in the direction sought with a large enough effect in the repeat runs; inconclusive = weak or mixed curves; inactive = no such curve, though single readings can be large; an effect the other way counts as inactive or inconclusive.

What was measured:
[1] = qHTS assay for small molecules that induce genotoxicity in human embryonic kidney cells expressing luciferase-tagged ATAD5 (AID 651632); also: nearly all actives have a fitted effect of over 15% in size
In short: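 HEK293T cells carrying a luciferase reporter tagged to ATAD5 were exposed to compound or DMSO vehicle for 16 hr at 37C, 5% CO2. Amplite was added, and after 30 min at room temperature luciferase activity was read as a marker of ATAD5 induction.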

[2] = qHTS assay for small molecule agonists of the p53 signaling pathway - cell viability (AID 651633; calls by dose curve;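 also: p53RE-bla HCT reporter cells with a stable beta-lactamase p53 reporter; series mostly up to about 83 µM; nearly all actives have a fitted effect of over 30% in size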)
In short: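 Viability counter-read: CellTiter-Glo luminescence (30 min, room temperature) in the same p53RE-bla plates. These plates had been exposed to compounds for 16 h at 37 C.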

[3] = qHTS assay for small molecules that induce genotoxicity in human embryonic kidney cells expressing luciferase-tagged ATAD5 - cell viability (AID 651634; calls by dose curve; also: nearly all actives have a fitted effect of over 25% in size)
In short: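 HEK293T cells expressing luciferase-tagged ATAD5 were exposed to compound or DMSO for 15.5 hr at 37C, 5% CO2. Viability was then read as live-cell protease activity by CellTiter-Fluor fluorescence after 30 min at 37C.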

[4] = qHTS assay for small molecule disruptors of the mitochondrial membrane potential - cell viability (AID 720634; calls by dose curve;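 also: human HepG2 liver cancer cells; series mostly up to about 83 µM; nearly all actives have a fitted effect of over 20% in size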)
In short: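 HepG2 cells seeded overnight at 37 C, then exposed to compound or DMSO for 1 hr at 37 C, 5% CO2. m-MPI dye added, then CellTiter-Glo for 30 min at room temperature; viability read as ATP luminescence.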

[5] = qHTS assay for small molecule disruptors of the mitochondrial membrane potential (AID 720635)
In short: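 Mitochondrial membrane potential tracked with Mito-MPS dye, red aggregates (ex 540/em 590 nm) against green monomers (ex 490/em 535 nm). Compound treatment 1 hr at 37C, dye 30 min in HepG2.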

[6] = qHTS assay to test for compound auto fluorescence at 535 nm (green) in HepG2 cells (AID 720675)
[7] = qHTS assay to test for compound auto fluorescence at 460 nm (blue) in HEK293 cells (AID 720678)
In short: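 HEK293 cells (2,000/well, medium with 10% dialyzed FBS) attached 4-5 hr, then exposed to compound overnight at 37C, 5% CO2. Blue fluorescence read at 405/460 nm, with triamterene as reference fluorophore.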

[8] = qHTS assay to test for compound auto fluorescence at 590 nm (red) in HEK293 cells (AID 720679)
In short: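 HEK293 cells (2,000/well, 10% dialyzed FBS) attached 4-5 hr, then dosed with compound or DMSO and incubated overnight at 37C, 5% CO2. Red fluorescence read at 540/590 nm, Rose Bengal sodium as reference fluorophore.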

[9] = qHTS assay to test for compound auto fluorescence at 535 nm (green) in HEK293 cells (AID 720680)
[10] = qHTS assay to test for compound auto fluorescence at 460 nm (blue) in HEK293 cell free culture (AID 720681)
In short: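 Blue fluorescence (Ex 405/Em 460 nm, triamterene-equivalent) was read immediately after pin transfer of compound or DMSO into medium (DMEM, 10% FBS) without cells.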

[11] = qHTS assay to test for compound auto fluorescence at 590 nm (red) in HEK293 cell free culture (AID 720683)
In short: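 Red-channel autofluorescence of compounds in culture medium (DMEM, 10% FBS), no cells, measured at 540/590 nm. Rose Bengal sodium is the reference fluorophore for equivalence.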

[12] = qHTS assay to test for compound auto fluorescence at 590 nm (red) in HepG2 cell free culture (AID 720684)
In short: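 Steps: dispense MEM/10% FBS medium, no cells; pin compound or DMSO vehicle; read red channel, Ex/Em 540/590 nm. Output given as Rose Bengal sodium equivalents.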

[13] = qHTS assay to test for compound auto fluorescence at 460 nm (blue) in HepG2 cell free culture (AID 720685)
In short: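 Compound (23 nL) or DMSO pinned into cell-free MEM with 10% FBS; blue fluorescence read at 405/460 nm excitation/emission, expressed as auto-fluorescence equivalency to triamterene.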

[14] = qHTS assay to test for compound auto fluorescence at 535 nm (green) in HepG2 cell free culture (AID 720686)
[15] = qHTS assay to test for compound auto fluorescence at 460 nm (blue) in HepG2 cells (AID 720687)
In short: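 Blue-channel autofluorescence (Ex/Em 405/460 nm, triamterene-equivalent) was measured after 1 hr compound exposure at 37 C, 5% CO2. Cells were HepG2, plated overnight at 37 C in MEM plus 10% FBS.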

[16] = target: Glucocorticoid receptor (Homo sapiens) (UniProt P04150); assay: qHTS assay to identify small molecule agonists of the glucocorticoid receptor (GR) signaling pathway (AID 720691; active = well fitted activation curve with a large enough effect in the signal ratio in the repeat runs, not every such curve was filed as active; the % refers to the signal ratio)
Glucocorticoid receptor (Homo sapiens), sequence (P04150 whole entry, looked up): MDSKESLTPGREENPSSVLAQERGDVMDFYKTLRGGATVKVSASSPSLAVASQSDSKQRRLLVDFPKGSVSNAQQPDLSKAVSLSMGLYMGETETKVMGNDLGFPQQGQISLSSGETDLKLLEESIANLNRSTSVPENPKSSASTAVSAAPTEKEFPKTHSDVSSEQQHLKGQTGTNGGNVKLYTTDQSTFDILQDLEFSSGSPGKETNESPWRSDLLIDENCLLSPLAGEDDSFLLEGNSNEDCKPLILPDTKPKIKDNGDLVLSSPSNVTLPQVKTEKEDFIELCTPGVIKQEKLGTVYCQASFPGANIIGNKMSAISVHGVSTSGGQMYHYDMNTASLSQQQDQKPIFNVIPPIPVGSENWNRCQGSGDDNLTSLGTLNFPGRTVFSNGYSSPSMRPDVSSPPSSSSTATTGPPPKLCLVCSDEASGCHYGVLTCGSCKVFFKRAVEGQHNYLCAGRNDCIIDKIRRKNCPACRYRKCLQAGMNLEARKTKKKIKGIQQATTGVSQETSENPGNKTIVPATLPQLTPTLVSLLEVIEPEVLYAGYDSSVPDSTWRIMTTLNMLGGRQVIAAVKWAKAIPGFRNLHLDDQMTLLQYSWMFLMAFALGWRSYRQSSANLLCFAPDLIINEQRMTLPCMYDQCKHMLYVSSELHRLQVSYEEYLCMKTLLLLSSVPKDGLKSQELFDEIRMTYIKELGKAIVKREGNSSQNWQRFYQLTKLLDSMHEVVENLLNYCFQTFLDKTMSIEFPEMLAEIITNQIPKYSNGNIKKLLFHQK
In short: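 GR-bla HeLa cells (beta-lactamase reporter under glucocorticoid response element) were plated 4 h at 37 C/5% CO2, given compounds in DMSO, and incubated 18 h at 37 C. LiveBLAzer B/G FRET substrate was added for 2 h at room temperature, then fluorescence intensity read.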

[17] = target: Glucocorticoid receptor (Homo sapiens) (UniProt P04150); assay: qHTS assay to identify small molecule antagonists of the glucocorticoid receptor (GR) signaling pathway (AID 720692; active = well fitted inhibition curve with a large enough effect in the signal ratio in the repeat runs, not every such curve was filed as active; the % refers to the signal ratio)
In short: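 GR-bla HeLa cells (beta-lactamase reporter under glucocorticoid response element) were pre-plated 4 h at 37 C, treated with compounds plus 5 nM dexamethasone (final) for 18 h, then read by LiveBLAzer B/G FRET fluorescence after 2 h.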

[18] = qHTS assay for identifying genotoxic compounds that show differential cytotoxicity against isogenic chicken DT40 cell lines with known DNA damage response pathways - wild type cell line (AID 743012); also: nearly all actives have a fitted effect of over 60% in size
In short: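 Parental DNA repair-proficient DT40 cells, 300 per well, were pre-incubated ~0.5 h at 37 C/5% CO2, pin-dosed with compounds in DMSO, then incubated 40 h. Viability was read as CellTiter-Glo luminescence after 30 min at room temperature.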

[19] = qHTS assay for identifying genotoxic compounds that show differential cytotoxicity against isogenic chicken DT40 cell lines with known DNA damage response pathways - Rev3 mutant cell line (AID 743014); also: potency is read from the fitted curve at half-maximal effect; nearly all actives have a fitted effect of over 55% in size
[20] = qHTS assay for identifying genotoxic compounds that show differential cytotoxicity against isogenic chicken DT40 cell lines with known DNA damage response pathways - Rad54/Ku70 mutant cell line (AID 743015); also: nearly all actives have a fitted effect of over 60% in size
[21] = qHTS assay to identify small molecule antagonists of the androgen receptor (AR) signaling pathway - cell viability counter screen (AID 743033; also: nearly all actives have a fitted effect of over 45% in size)
[22] = qHTS assay to identify small molecule antagonists of the androgen receptor (AR) signaling pathway using the MDA cell line - cell viability counter screen (AID 743041; also: nearly all actives have a fitted effect of over 45% in size)
In short: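 Cells were plated at 3,000 per well and left 5 h. Compounds in DMSO were then pinned in, followed by R1881. After 16 h at 37C, CellTiter-Fluor fluorescence gave viability.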

[23] = qHTS assay to identify small molecule antagonists of the thyroid receptor (TR) signaling pathway - cell viability counter screen (AID 743064); also: nearly all actives have a fitted effect of over 50% in size
In short: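 In rat pituitary GH3.TRE-Luc reporter cells co-exposed to compound and 1 nM T3 for 23.5 h, cytotoxicity was assessed with CellTiter-Fluor in the same wells, read by fluorescence.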

[24] = qHTS assay to identify small molecule antagonists of the thyroid receptor (TR) signaling pathway (AID 743065); also: series mostly up to about 70 µM; nearly all actives have a fitted effect of over 55% in size
In short: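 Antagonism measured as loss of luciferase signal in GH3 cells stably carrying a TRE-luciferase reporter, co-treated with compound and T3 (1 nM final) for 23.5 h at 37 C. Viability was read in the same well by CellTiter-Fluor.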

[25] = system: thyroid hormone receptor (rat, GH3 cells); assay: qHTS assay to identify small molecule agonists of the thyroid receptor (TR) signaling pathway (AID 743066; calls by dose curve)
[26] = target: Estrogen receptor (Homo sapiens) (UniProt P03372); assay: qHTS assay to identify small molecule antagonists of the estrogen receptor alpha (ER-alpha) signaling pathway (AID 743069; active = well fitted curve in the direction sought with a large enough effect in the signal ratio in the repeat runs, not every such curve was filed as active; the % refers to the signal ratio)
Estrogen receptor (Homo sapiens), sequence (P03372 whole entry, looked up): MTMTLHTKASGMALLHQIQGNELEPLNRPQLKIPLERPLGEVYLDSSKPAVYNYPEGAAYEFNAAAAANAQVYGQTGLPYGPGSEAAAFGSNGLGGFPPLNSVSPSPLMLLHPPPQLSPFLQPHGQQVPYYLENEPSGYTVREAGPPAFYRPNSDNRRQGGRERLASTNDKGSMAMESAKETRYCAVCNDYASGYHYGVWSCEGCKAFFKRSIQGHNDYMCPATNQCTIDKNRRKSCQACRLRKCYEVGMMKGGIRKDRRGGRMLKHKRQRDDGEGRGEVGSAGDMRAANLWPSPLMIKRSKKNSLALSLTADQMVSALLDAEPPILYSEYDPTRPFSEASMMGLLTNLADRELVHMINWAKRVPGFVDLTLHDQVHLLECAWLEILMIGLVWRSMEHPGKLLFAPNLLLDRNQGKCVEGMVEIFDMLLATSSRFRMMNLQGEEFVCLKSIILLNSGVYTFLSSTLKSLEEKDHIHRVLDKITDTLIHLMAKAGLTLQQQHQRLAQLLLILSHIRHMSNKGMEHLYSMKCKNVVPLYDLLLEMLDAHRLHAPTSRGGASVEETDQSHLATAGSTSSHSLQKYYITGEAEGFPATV
In short: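 ER-alpha-UAS-bla GripTite HEK293 line; 2% charcoal-stripped FBS overnight; plated, 4 hr 37C/5% CO2; cpd in DMSO + 17beta-estradiol, 18 hr 37C; LiveBLAzer B/G FRET substrate 2 hr RT; fluorescence intensity.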

[27] = qHTS assay to identify small molecule antagonists of the estrogen receptor alpha (ER-alpha) signaling pathway - cell viability counter screen (AID 743074; calls by dose curve;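 also: HEK293 cells carrying ER-alpha-UAS-bla reporter stimulated with 17beta-estradiol; nearly all actives have a fitted effect of over 45% in size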)
[28] = target: Estrogen receptor (Homo sapiens) (UniProt P03372); assay: qHTS assay to identify small molecule agonists of the estrogen receptor alpha (ER-alpha) signaling pathway (AID 743075; calls by dose curve;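 also: HEK293 GripTite cells with ER-alpha and UAS-driven beta-lactamase reporter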)
[29] = target: Estrogen receptor (Homo sapiens) (UniProt P03372); assay: qHTS assay to identify small molecule agonists of the estrogen receptor alpha (ER-alpha) signaling pathway using the BG1 cell line (AID 743079); also: nearly all actives have a fitted effect of over 20% in size
[30] = qHTS assay to identify small molecule antagonists of the estrogen receptor alpha (ER-alpha) signaling pathway using the BG1 cell line (AID 743080; calls by dose curve;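 also: BG1 cells stimulated with 17beta-estradiol alongside compound; series mostly up to about 70 µM; nearly all actives have a fitted effect of over 25% in size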)
In short: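 BG1-Luc-4E2 cells (endogenous full-length ER-alpha, 4xERE luciferase) hormone-starved 5 days in charcoal-stripped FBS, plated 4,000/well for 24 h, then compound plus 17beta-estradiol for 21.5 h at 37 C; ONE-Glo luminescence read.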

[31] = qHTS assay to identify small molecule antagonists of the estrogen receptor alpha (ER-alpha) signaling pathway using the BG1 cell line - cell viability counter screen (AID 743081);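 also: compound given together with 17beta-estradiol as the ER stimulus; series mostly up to about 70 µM; nearly all actives have a fitted effect of over 45% in size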
Aromatase (Homo sapiens) = Aromatase (Homo sapiens) (UniProt P11511); assay: qHTS assay to identify aromatase inhibitors (AID 743083); also: series mostly up to about 70 µM; nearly all actives have a fitted effect of over 55% in size
Aromatase (Homo sapiens), sequence (P11511 whole entry, looked up): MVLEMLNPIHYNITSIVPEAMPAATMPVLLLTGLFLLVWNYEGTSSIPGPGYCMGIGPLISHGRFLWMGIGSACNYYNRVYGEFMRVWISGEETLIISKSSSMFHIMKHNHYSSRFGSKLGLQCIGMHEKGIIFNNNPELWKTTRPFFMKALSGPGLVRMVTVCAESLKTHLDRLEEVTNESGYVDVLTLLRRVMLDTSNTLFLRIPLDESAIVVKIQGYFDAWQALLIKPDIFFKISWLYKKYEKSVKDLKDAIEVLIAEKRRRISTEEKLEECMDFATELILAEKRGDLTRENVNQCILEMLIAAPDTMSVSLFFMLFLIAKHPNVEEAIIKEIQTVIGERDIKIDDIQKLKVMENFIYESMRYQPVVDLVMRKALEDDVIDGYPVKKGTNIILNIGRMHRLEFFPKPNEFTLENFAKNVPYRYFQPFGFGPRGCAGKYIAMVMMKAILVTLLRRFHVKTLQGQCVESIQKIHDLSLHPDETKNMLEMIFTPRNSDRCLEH

[32] = qHTS assay to identify aromatase inhibitors - cell viability counter screen (AID 743084);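 also: cells stimulated with testosterone during compound exposure; nearly all actives have a fitted effect of over 55% in size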
[33] = target: Aryl hydrocarbon receptor (Homo sapiens) (UniProt P35869); assay: qHTS assay to identify small molecule that activate the aryl hydrocarbon receptor (AhR) signaling pathway (AID 743085);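 also: HG2L7.5c1 human HepG2 liver cells with stably integrated DRE-driven firefly reporter; series mostly up to about 70 µM; nearly all actives have a fitted effect of over 15% in size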
Aryl hydrocarbon receptor (Homo sapiens), sequence (P35869 whole entry, looked up): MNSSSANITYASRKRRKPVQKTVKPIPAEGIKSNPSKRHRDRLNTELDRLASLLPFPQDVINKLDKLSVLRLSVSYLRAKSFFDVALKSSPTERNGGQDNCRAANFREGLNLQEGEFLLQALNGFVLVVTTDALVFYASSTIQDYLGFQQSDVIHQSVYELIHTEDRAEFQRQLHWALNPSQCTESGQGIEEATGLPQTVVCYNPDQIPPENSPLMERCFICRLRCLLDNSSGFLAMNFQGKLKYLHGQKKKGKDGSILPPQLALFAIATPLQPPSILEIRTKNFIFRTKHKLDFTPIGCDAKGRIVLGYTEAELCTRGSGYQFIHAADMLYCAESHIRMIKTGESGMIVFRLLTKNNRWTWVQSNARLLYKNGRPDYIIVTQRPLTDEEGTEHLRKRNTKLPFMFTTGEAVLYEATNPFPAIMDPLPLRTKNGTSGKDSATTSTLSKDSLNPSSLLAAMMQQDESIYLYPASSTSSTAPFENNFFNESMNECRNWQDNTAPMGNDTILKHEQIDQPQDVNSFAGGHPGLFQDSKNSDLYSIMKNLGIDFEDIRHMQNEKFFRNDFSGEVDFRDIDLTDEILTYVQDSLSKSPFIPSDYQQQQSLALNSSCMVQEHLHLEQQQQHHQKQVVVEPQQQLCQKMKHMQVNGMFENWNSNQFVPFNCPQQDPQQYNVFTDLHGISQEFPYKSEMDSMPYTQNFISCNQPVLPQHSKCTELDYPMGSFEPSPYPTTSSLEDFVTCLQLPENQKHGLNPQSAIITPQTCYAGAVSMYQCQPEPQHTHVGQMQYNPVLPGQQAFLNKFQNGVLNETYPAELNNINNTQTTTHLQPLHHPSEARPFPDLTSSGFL
In short: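 AhR agonist activity is inferred from enhanced light output of a DRE-controlled firefly luciferase reporter in HepG2 cells, measured with ONE-Glo following 24 h treatment at 37C.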

[34] = qHTS assay to identify small molecule that activate the aryl hydrocarbon receptor (AhR) signaling pathway - cell viability counter screen (AID 743086)
In short: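 Cytotoxicity counter screen: CellTiter-Fluor signal (30 min, 37 C) in 4000 HepG2 cells/well carrying the DRE-luciferase reporter, following 24 h compound exposure at 37 C.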

[35] = target: Peroxisome proliferator-activated receptor gamma (Homo sapiens) (UniProt P37231); assay: qHTS assay to identify small molecule agonists of the peroxisome proliferator-activated receptor gamma (PPARg) signaling pathway (AID 743094; active = well fitted activation curve with a large enough effect in the signal ratio in the repeat runs, not every such curve was filed as active; the % refers to the signal ratio)
Peroxisome proliferator-activated receptor gamma (Homo sapiens), sequence (P37231 whole entry, looked up): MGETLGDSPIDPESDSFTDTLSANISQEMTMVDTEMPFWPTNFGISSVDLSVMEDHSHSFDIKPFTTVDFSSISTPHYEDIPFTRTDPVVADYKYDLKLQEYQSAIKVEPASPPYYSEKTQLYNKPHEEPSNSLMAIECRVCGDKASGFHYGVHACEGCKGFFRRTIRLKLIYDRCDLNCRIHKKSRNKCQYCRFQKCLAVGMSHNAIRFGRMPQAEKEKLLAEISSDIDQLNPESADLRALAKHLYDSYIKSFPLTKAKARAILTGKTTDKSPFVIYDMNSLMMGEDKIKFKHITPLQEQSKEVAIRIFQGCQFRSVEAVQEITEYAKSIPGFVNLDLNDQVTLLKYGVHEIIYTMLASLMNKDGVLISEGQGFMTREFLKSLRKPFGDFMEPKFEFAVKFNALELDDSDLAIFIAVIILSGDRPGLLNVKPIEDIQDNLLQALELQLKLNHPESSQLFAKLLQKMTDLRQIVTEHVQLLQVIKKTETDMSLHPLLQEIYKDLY
In short: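 GeneBLAzer PPARg UAS-bla HEK293H cells carrying a stably integrated beta-lactamase reporter were pre-incubated 5 h at 37C, then exposed to compounds in DMSO for 17 h at 37C; LiveBLAzer B/G FRET substrate was added for 1 h at room temperature and fluorescence read.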

Measured: Potency

O=P1(N(CCCl)CCCl)NC(OO)CCO1 (stereo unspecified)
active: [19] 13.3 µM
inactive: all other assays above
